High-throughput results (PubChem)
This is a sample that favours compounds with a hit; in the whole collection about 3.9% have one here.
Anthrax LF prot – blocks Bacillus anthracis lethal factor protease; multiplex microsphere protease cleavage assay, LF; inhibition, % at 10 µM; AID 588501; 360,000 tested, 0.12% active
Target sequence (P15917 whole entry, looked up): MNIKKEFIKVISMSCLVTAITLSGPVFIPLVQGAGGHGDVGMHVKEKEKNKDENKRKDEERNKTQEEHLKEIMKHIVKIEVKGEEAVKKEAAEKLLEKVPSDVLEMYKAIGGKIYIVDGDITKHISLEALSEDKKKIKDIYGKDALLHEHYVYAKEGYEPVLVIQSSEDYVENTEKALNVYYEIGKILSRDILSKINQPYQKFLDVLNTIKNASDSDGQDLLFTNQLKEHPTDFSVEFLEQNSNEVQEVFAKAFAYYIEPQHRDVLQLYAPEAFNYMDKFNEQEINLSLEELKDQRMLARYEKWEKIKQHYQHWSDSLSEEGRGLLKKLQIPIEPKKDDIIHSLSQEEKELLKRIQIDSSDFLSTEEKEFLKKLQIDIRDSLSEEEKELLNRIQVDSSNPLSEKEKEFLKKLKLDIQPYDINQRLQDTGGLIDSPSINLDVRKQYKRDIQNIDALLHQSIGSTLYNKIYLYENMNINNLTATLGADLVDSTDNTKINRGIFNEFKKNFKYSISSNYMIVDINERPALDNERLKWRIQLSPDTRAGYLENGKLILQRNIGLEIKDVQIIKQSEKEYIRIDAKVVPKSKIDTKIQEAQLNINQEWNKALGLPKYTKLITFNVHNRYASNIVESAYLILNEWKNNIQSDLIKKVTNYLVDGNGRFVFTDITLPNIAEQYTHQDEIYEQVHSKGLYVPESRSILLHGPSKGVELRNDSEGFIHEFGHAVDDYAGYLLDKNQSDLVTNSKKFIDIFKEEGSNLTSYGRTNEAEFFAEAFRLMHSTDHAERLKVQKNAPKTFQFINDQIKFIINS
BoNT-A LC inh2 – inhibitors of Botulinum neurotoxin A light chain protease. multiplex microsphere protease substrate cleavage, flow cytometry. inhibition, % at 10 µM. 360,000 tested, 0.17% active
CCHFV vOTU inh – blocks the CCHF virus ovarian tumor domain protease; CCHFV vOTU protease, Pep-AMC fluorescence; inhibition, % at 11.5 µM; 370,000 tested, 0.55% active; in the data active means inhibition above about 30%
Autofluor counter – counter-screen for toxin protease inhibitors: compound fluorescence | 360,000 tested, 3.1% active | fluorescence intensity (no concentration beside the values) | compound autofluorescence counterscreen, microsphere flow cytometry; hits give high values; in the data active means fluorescence intensity above about 16000; inconclusive means no clear call, values can overlap the other calls
3CLpro inhibitor – SARS-CoV 3CLpro protease inhibition. P0C6X7. recombinant SARS-CoV 3CLpro, quenched FRET peptide cleavage. inhibition, % at 6 µM. 290,000 tested, 0.14% active. AID 1706; in the data active means inhibition above about 12%
BoNT F protease – BoNT F light chain protease inhibition; Multiplex microsphere protease cleavage assay, flow cytometry; inhibition, % at 10 µM; 360,000 tested, 0.22% active; AID 588497; in the data active means inhibition above about 35%, passing the limit was not always enough; inconclusive means no clear call, values can overlap the other calls
A number is an active result. Unless noted, no stated cut-off is given here; in the data, active means inhibition above about 30%; inconclusive means no clear call, values can overlap the other calls; inactive means below that.

For Cc1ccc(NC(=O)CN2C(=O)S/C(=C/c3ccc(-c4cc(C(=O)O)ccc4C)o3)C2=O)cc1C the results were Anthrax LF prot inactive, BoNT-A LC inh2 inactive, CCHFV vOTU inh inactive, Autofluor counter 16807, 3CLpro inhibitor inactive and BoNT F protease inactive.
`CCC(NC(=O)OC(C)(C)C)C(=O)Oc1cc(C)cc2oc(=O)c3c(c12)CCC3` (centres undefined) gave Anthrax LF prot inactive, BoNT-A LC inh2 inactive, CCHFV vOTU inh inactive, Autofluor counter 20994, 3CLpro inhibitor inactive and BoNT F protease inactive.
Screening COc1ccc(/C(C)=C2/SC(=S)N(CCC(=O)O)C2=O)cc1 returned Anthrax LF prot inactive, BoNT-A LC inh2 inconclusive, CCHFV vOTU inh inactive, Autofluor counter 19144, 3CLpro inhibitor inactive and BoNT F protease inactive.
Screening Cc1ccc(S(=O)(=O)CCC(=O)N2CCN(c3ccc(Cl)cc3)CC2)cc1 returned Anthrax LF prot inactive, BoNT-A LC inh2 inactive, CCHFV vOTU inh inactive, Autofluor counter 17240, 3CLpro inhibitor inactive and BoNT F protease inactive.
`COc1ccc(CCNC(=O)c2cc(-c3ccccc3OC)on2)cc1OC` gave Anthrax LF prot inactive, BoNT-A LC inh2 inconclusive, CCHFV vOTU inh inactive, Autofluor counter 24479, 3CLpro inhibitor inactive and BoNT F protease inactive.
Screening Cc1ccc2[nH]c3c(c2c1)CN(C(=O)CN1CC(C)OC(C)C1)CC3 (centres undefined) returned Anthrax LF prot inactive, BoNT-A LC inh2 inactive, CCHFV vOTU inh inactive, Autofluor counter 17955, 3CLpro inhibitor inactive and BoNT F protease inconclusive.
Screening CCCNC(=O)CCC(=O)Nc1ncc(-c2ccc(C)cc2)n1C returned Anthrax LF prot inactive, BoNT-A LC inh2 inconclusive, CCHFV vOTU inh inactive, Autofluor counter 22139, 3CLpro inhibitor inactive and BoNT F protease inactive.
Screening CCCc1c(C(=O)N/N=C/c2ccc(OC)c(OCc3ccccc3)c2)nnn1-c1nonc1N returned Anthrax LF prot inactive, BoNT-A LC inh2 inactive, CCHFV vOTU inh inactive, Autofluor counter inactive, 3CLpro inhibitor inactive and BoNT F protease inactive.
`COC(=O)C[C@@H]1CC[C@H]2[C@@H](COc3ccc(NC(=O)Nc4ccccc4C)cc3C(=O)N2C)O1` gave CCHFV vOTU inh inactive.
For CN(C)c1ccc(NC(=O)CN2C(=O)c3ccccc3C2=O)cc1 the results were Anthrax LF prot inactive, BoNT-A LC inh2 inactive, CCHFV vOTU inh inactive, Autofluor counter inactive, 3CLpro inhibitor inactive and BoNT F protease 39.1.
`CCOC(=O)C1=C(c2ccccc2)N=c2s/c(=C\c3ccc(O)cc3)c(=O)n2C1c1cccs1` (centres undefined) gave Anthrax LF prot inactive, BoNT-A LC inh2 inactive, CCHFV vOTU inh inactive, Autofluor counter inactive, 3CLpro inhibitor inactive and BoNT F protease inactive.
For C/C(=N/NC(=O)c1nnn(-c2nonc2N)c1CSc1ccc(Cl)cc1)c1ccncc1 the results were Anthrax LF prot inactive, BoNT-A LC inh2 inactive, CCHFV vOTU inh inactive, Autofluor counter inactive and BoNT F protease inactive.
COC(=O)CN(C(=S)Nc1ccc(F)cc1)C1CC(=O)N(c2ccc(OC)cc2)C1=O (centres undefined) was read as Anthrax LF prot inactive, BoNT-A LC inh2 inconclusive, CCHFV vOTU inh inactive, Autofluor counter 22916, 3CLpro inhibitor inactive and BoNT F protease inactive.
`Nc1nnc(SCc2ccc(Cl)cc2)s1` gave Anthrax LF prot inactive, BoNT-A LC inh2 inactive, CCHFV vOTU inh inactive, Autofluor counter inactive, 3CLpro inhibitor inactive and BoNT F protease inactive.
Screening COc1ccc(OCC(=O)c2c[nH]c3ccccc23)cc1 returned Anthrax LF prot inactive, BoNT-A LC inh2 inactive, CCHFV vOTU inh inactive, Autofluor counter inactive, 3CLpro inhibitor inactive and BoNT F protease inactive.
`COc1ccc(Cn2cc(CN3[C@H](Cc4ccccc4)COc4cc(Br)ccc4S3(=O)=O)nn2)cc1` gave CCHFV vOTU inh inactive.
`Cc1cc(C)c(NC(=O)CN(C)C(=O)C2CC(=O)N(c3cccc4ccccc34)C2)c(C)c1` (centres undefined) gave Anthrax LF prot inactive, BoNT-A LC inh2 inactive, CCHFV vOTU inh inactive, Autofluor counter inactive and BoNT F protease inactive.
Screening CC1(C)CC(=O)C2=C(C1)N(c1ccc(F)cc1)C(N)=C(C#N)C2c1cccs1 (centres undefined) returned Anthrax LF prot inactive, BoNT-A LC inh2 inactive, CCHFV vOTU inh inactive, Autofluor counter inactive, 3CLpro inhibitor inactive and BoNT F protease inactive.
Screening COC(=O)CSc1nc2c(c(-c3ccco3)c1C#N)CCCC2 returned Anthrax LF prot inactive, BoNT-A LC inh2 inactive, Autofluor counter inactive, 3CLpro inhibitor inactive and BoNT F protease inactive.
Cc1nc(Nc2ccccc2C(F)(F)F)sc1C(=O)N(C)C was read as Anthrax LF prot inactive, BoNT-A LC inh2 inactive, CCHFV vOTU inh inactive, Autofluor counter inactive, 3CLpro inhibitor inactive and BoNT F protease inactive.
`COC(=O)/C=C(\C)NC(=O)c1cccs1` gave Anthrax LF prot inactive, BoNT-A LC inh2 inactive, CCHFV vOTU inh inactive, Autofluor counter 18031, 3CLpro inhibitor inactive and BoNT F protease inactive.
`CCN1C(=O)CSc2ccc(C(=O)NCc3ccco3)cc21` gave Anthrax LF prot inactive, BoNT-A LC inh2 inactive, CCHFV vOTU inh inactive, Autofluor counter 16140, 3CLpro inhibitor inactive and BoNT F protease inactive.
Screening O=C(Nc1nccs1)Oc1ccccc1 returned Anthrax LF prot inactive, BoNT-A LC inh2 inconclusive, CCHFV vOTU inh inactive, Autofluor counter 20333, 3CLpro inhibitor inactive and BoNT F protease inactive.
Screening O=C(c1cc(-c2cccs2)on1)N1CCN(c2ccccc2)CC1 returned Anthrax LF prot inactive, BoNT-A LC inh2 inactive, Autofluor counter inactive, 3CLpro inhibitor inactive and BoNT F protease inactive.
`COc1ccc(C(=O)Nn2c(SCC(=O)N3CCC(C)CC3)nc3ccccc3c2=O)cc1` gave Anthrax LF prot inactive, BoNT-A LC inh2 inconclusive, CCHFV vOTU inh inactive, Autofluor counter 20975, 3CLpro inhibitor inactive and BoNT F protease inactive.
Screening COC(=O)C1(C(=O)OC)NOC2C(=O)N(c3ccccc3)C(=O)C21 (centres undefined) returned Anthrax LF prot inactive, BoNT-A LC inh2 inconclusive, CCHFV vOTU inh inactive, Autofluor counter 22517, 3CLpro inhibitor inactive and BoNT F protease inactive.
For COc1ccc(-c2cc(C(=O)Nc3ccccc3SC)no2)cc1OC the results were Anthrax LF prot inactive, BoNT-A LC inh2 inactive, CCHFV vOTU inh inactive, Autofluor counter 23175, 3CLpro inhibitor inactive and BoNT F protease inactive.
Screening O=C(CC1NCCc2ccccc21)Nc1ccc(Cl)cc1 (centres undefined) returned Anthrax LF prot inactive, BoNT-A LC inh2 inactive, CCHFV vOTU inh inactive, Autofluor counter inactive, 3CLpro inhibitor inactive and BoNT F protease inactive.
For O=C1CC(N2CCC(c3nc4ccccc4s3)CC2)C(=O)N1Cc1ccccc1 (centres undefined) the results were Anthrax LF prot inactive, BoNT-A LC inh2 inactive, CCHFV vOTU inh inactive, Autofluor counter 23583, 3CLpro inhibitor inactive and BoNT F protease inactive.
`O=C(O)c1ccccc1OCCOCCOc1ccccc1C(=O)O` gave Anthrax LF prot inactive, BoNT-A LC inh2 inactive, CCHFV vOTU inh inactive, Autofluor counter 23112, 3CLpro inhibitor inactive and BoNT F protease inactive.
For Cc1[nH]n(-c2ccccc2)c(=O)c1C(=O)c1ccccc1 the results were Anthrax LF prot inactive, BoNT-A LC inh2 inconclusive, CCHFV vOTU inh inactive, Autofluor counter inactive, 3CLpro inhibitor inactive and BoNT F protease inconclusive.
CN=c1sc(C(=O)Nc2ccccc2)c(C)n1C was read as Anthrax LF prot inactive, BoNT-A LC inh2 inactive, CCHFV vOTU inh inactive, Autofluor counter inactive, 3CLpro inhibitor inactive and BoNT F protease inactive.
